# In all, about 220,000 compounds went through this assay and about 910 (0.41%) were called active.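 How the source made its calls: active means primary inhibition above the hit cutoff, then over 50% inhibition at one or more dose response concentrations (cut at about 23% in these data, passing the limit was not always enough); inconclusive means conflicting primary data, or primary hits not chosen for dose response; inactive means low primary inhibition, or under 50% at every dose.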 The entries come from a sample that favours actives as a whole. Potency and affinity values are given separately.
# Target: Aminopeptidase N (Plasmodium falciparum (isolate 3D7)) (UniProt O96935)
# Sequence (O96935 whole entry, looked up): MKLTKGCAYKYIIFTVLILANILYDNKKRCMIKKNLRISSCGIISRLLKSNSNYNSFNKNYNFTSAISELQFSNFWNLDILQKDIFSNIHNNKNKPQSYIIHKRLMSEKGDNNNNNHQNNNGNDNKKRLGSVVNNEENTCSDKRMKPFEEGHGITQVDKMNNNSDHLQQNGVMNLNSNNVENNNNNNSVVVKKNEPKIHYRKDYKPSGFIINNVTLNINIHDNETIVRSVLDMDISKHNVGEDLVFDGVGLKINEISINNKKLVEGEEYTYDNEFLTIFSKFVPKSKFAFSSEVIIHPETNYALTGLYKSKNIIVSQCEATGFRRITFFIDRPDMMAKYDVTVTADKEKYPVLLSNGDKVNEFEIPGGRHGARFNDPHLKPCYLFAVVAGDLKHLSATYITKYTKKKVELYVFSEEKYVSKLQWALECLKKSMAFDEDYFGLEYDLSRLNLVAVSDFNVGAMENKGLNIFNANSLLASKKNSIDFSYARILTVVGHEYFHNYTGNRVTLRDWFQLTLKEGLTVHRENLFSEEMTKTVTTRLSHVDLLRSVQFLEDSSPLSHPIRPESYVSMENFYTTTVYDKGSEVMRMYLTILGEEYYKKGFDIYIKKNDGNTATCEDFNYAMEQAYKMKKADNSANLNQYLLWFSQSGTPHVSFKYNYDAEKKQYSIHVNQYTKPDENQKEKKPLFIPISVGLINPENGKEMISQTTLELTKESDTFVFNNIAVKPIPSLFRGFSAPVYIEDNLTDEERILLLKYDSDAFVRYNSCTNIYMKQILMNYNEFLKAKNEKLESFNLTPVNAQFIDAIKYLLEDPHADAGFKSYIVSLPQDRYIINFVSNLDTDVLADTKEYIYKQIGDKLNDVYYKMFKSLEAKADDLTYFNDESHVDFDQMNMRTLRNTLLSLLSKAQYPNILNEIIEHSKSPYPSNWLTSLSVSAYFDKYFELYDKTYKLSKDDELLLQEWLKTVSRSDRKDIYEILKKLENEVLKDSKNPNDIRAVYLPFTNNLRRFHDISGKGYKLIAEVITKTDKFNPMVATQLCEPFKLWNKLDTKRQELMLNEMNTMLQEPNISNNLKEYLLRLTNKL
# Assay: malaria alanyl aminopeptidase activity blockers – biochemical, fluorogenic H-Leu-NHMec substrate, 1536-well (AID 1445);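 further: plate controls were DMSO full reaction for no effect and no enzyme background for full effect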
# Settings: recombinant M1AAP, H-Leu-NHMec fluorogenic kinetic assay; at 30 µM, hits give high values unless noted
row,Compound,inhibition
1,c1ccc(N2N=C(c3cccs3)CC2c2ccco2)cc1 (configuration not stated),18.2% (inactive)
2,O=C(/C=C\c1ccccc1OC(=O)c1ccccc1F)c1cc2ccccc2o1,6.93% (inactive)
3,O=C(NCc1ccccc1Cl)C1CCCN(S(=O)(=O)c2cnc[nH]2)C1 (configuration not stated),4.7% (inactive)
4,Cc1noc(NS(=O)(=O)c2ccc(NC(=O)CCN3C(=O)c4ccccc4C3=O)cc2)c1C,12.8% (inactive)
5,Cc1ccc(C(=O)/C=C2/NC(=O)CS2)cc1,17.7% (inactive)
6,COCc1nnc(NC(=O)c2sc3ccccc3c2Cl)s1,17.9% (inactive)
7,Cc1ccc(C(C(=O)NCc2ccco2)N(Cc2ccco2)C(=O)CNC(=O)c2ccco2)cc1 (configuration not stated),19.3% (inactive)
8,COC(=O)CSC1=C(C#N)C(c2ccc(F)cc2)CC(=O)N1 (configuration not stated),-0.52% (inactive)
9,NC(=O)c1c(NC(=O)COC(=O)c2ccc(S(=O)(=O)Nc3ccccc3)cc2)sc2c1CCCC2,6.65% (inactive)
10,COc1ccccc1NC(=O)C(C)NS(=O)(=O)c1ccc(Cl)cc1 (configuration not stated),0.77% (inactive)
11,O=C(COc1ncnc2c(Cl)cc(Cl)cc12)N1CCN(S(=O)(=O)c2ccccc2)CC1,5.95% (inactive)
12,Cc1cc(OCc2nn[nH]n2)c2c(C)c(CC(=O)O)c(=O)oc2c1,0.25% (inactive)
13,COC(=O)c1c[nH]n2c(=O)c(Cl)c(C)nc12,0.19% (inactive)
14,CCOCCc1nnc(NC(=O)Cc2ccccc2)s1,7.8% (inactive)
15,Cc1cc(-c2nc3c4c5c(sc4[nH]c(=O)n3n2)CCC5)c(C)o1,27.1% (active)
16,CCN1C(=O)S/C(=C/c2c(OCc3ccc(C(=O)O)cc3)ccc3ccccc23)C1=O,9.62% (inactive)
17,O=C(C=C1CCN(c2ncc(C(F)(F)F)cc2Cl)CC1)NNC(=O)Nc1ccc(Cl)cc1,1.48% (inactive)
18,Cc1onc(-c2ccccc2Cl)c1C(=O)Nc1cccc(-c2cn3cccnc3n2)c1,26.2% (active)
19,Cc1cc(NS(=O)(=O)c2ccc(NC(=O)C(C)N3C(=O)c4ccccc4C3=O)cc2)nc(C)n1 (configuration not stated),2.55% (inactive)
20,N#Cc1c(NC(=O)CN2CCOCC2)oc(-c2ccccc2)c1-c1ccccc1,23.5% (active)
21,COc1ccc(-c2cc(-c3cccnc3)c(C#N)c(N)n2)cc1,11.1% (inactive)
22,CCOC(=O)c1c(-c2ccccc2)csc1N1C(=O)Nc2ccccc2N1O,17% (inactive)
23,CCOC(=O)c1cc(-c2cccc([N+](=O)[O-])c2)n[nH]1,0.83% (inactive)
24,O=c1c2ccccc2nc(COc2ccccc2)n1/N=C/c1ccc(O)c(O)c1,14.6% (inactive)
25,Nc1cc2c(cc1[N+](=O)[O-])OCO2,7.4% (inactive)

row,Compound,inhibition
1,O=C(NN=C1CCCCCC1)NC1CCCCC1,-3.52% (inactive)
2,Cc1nc2ccc(Cl)cc2c(-c2ccccc2Cl)c1CC(=O)O,-0.5% (inactive)
3,C=CCOc1ccc2ccccc2c1CNc1ncn[nH]1,0.63% (inactive)
4,O=C(O)CCN1C(=O)/C(=C/c2ccc(-c3nc4ccccc4s3)o2)SC1=S,-3.38% (inactive)
5,c1cc2c(cc1C1=NNC(=NC3CC3)SC1)OCCO2,8.68% (inactive)
6,CCc1cc2c(CN3CCN(CC)CC3)cc(=O)oc2cc1O,-1.87% (inactive)
7,Oc1ccccc1N=Nc1nc(-c2ccccc2)c(-c2ccccc2)[nH]1,-7.75% (inactive)
8,CCc1cc2ccc(C)cc2nc1SCC(=O)Nc1cc(OC)c(OC)cc1C(=O)O,17.6% (inactive)
9,CCCN1C(=O)/C(=C/c2ccco2)SC1=Nc1ccc(OC)cc1,8.83% (inactive)
10,CCOC(=O)c1cc(-c2ccc(/C=N\n3cnnc3)o2)ccc1Cl,3.07% (inactive)
11,O=C(O)c1ccc2c(c1)C1C=CCC1C(c1ccncc1)N2 (configuration not stated),9.23% (inactive)
12,Cc1nn(C(=O)N2CCCCC2)c(C)c1CN1C(=O)c2ccccc2C1=O,-0.2% (inactive)
13,O=c1[nH]ncc(N2CCCCCC2)c1Cl,5.89% (inactive)
14,Nn1c(SCC(=O)Nc2cc(S(=O)(=O)N3CCOCC3)ccc2Cl)nnc1-c1cccnc1,6.37% (inactive)
15,Cc1ccc(N2CCN(C(=O)c3ccccc3NC(=O)c3ccccc3C(=O)O)CC2)cc1,6.79% (inactive)
16,CC(/C=C1\SC(=S)N(NC(=O)c2ccc(C)cc2)C1=O)=C\c1ccccc1,5.4% (inactive)
17,CCC(=O)N(C)CCc1cc2c(c(OC)c1/C=N/NC(=O)c1ccccc1O)OCO2,-6.1% (inactive)
18,O=C(Nn1c(Cc2cccs2)nc2ccccc2c1=O)c1ccc(F)c(F)c1,8.58% (inactive)
19,CC(=O)c1ccc(NC(=O)C(Cc2ccccc2)NC(=O)c2ccco2)cc1 (configuration not stated),4.11% (inactive)
20,CC(C)(C)n1nnnc1C(c1cccs1)N1CCN(Cc2ccc3c(c2)OCO3)CC1 (configuration not stated),3.23% (inactive)
21,Cc1[nH][nH]c(=O)c1C(c1ccc([N+](=O)[O-])cc1)c1c(C)[nH][nH]c1=O,-16.2% (inactive)
22,O=[N+]([O-])c1ccc(Cl)cc1N1CCCCC1,4.92% (inactive)
23,O=C(Nc1ccc2oc(-c3ccccc3)nc2c1)c1ccccc1F,4.36% (inactive)
24,COc1ccc(C2OC(=O)C(C)(C)C(=O)C2(C)C)cc1OC (configuration not stated),-0.38% (inactive)
25,c1ccc(Oc2cccc(NC3=NCCC3)c2)cc1,29.3% (active)

row,Compound,inhibition
1,COc1cccc(NC(=O)CSc2nc3n[nH]c(C)c3c(=N)n2-c2cccc(OC)c2)c1,1.29% (inactive)
2,CCSC1=NSC2=NC(=O)/C(=C\c3coc4ccccc4c3=O)C(=N)N12,19.9% (inactive)
3,CCCCCN(C(=O)NC(=O)Nc1ccccc1C)S(=O)(=O)c1ccccc1,-0.93% (inactive)
4,Cc1ccc(C)c(-n2c(SCC(=O)NC(C(=O)O)C(C)C)nnc2-c2cccc(Cl)c2)c1 (configuration not stated),0.37% (inactive)
5,O=C(O)CC1S/C(=N\N=C2CCCCCCC2)N(c2ccccc2)C1=O (configuration not stated),7.68% (inactive)
6,CCOC(=O)c1c(C)[nH]c(C(=O)Nc2ccc(C)c(Cl)c2)c1C,-6.14% (inactive)
7,NC(=O)N/N=C/c1cc(Br)ccc1OC(=O)c1ccccc1,6.38% (inactive)
8,Cc1c(N=Cc2nc3ccccc3n2C)c(=O)n(-c2ccccc2)n1C,27.3% (active)
9,O=C(NCc1cccs1)C1CCN(S(=O)(=O)c2ccc3c(c2)OCCO3)CC1,23.4% (active)
10,CC(C)C(=O)N1CCC(CN=Cc2c(O)n(C3CCCCC3)c(=O)n(C3CCCCC3)c2=O)CC1,27% (active)
11,Cc1cc(SCC(=O)N/N=C/c2ccc(O)c(O)c2O)c(C)cc1Br,39% (inactive)
12,CC/C(=C\C1CCCCC1)C(NP(=O)(c1ccccc1)c1ccccc1)c1ccccc1 (configuration not stated),5.64% (inactive)
13,CCN1CCN(C(c2cc3cc4c(cc3[nH]c2=O)OCO4)c2nnnn2C(C)(C)CC)CC1 (configuration not stated),12.6% (inactive)
14,O=C(Nc1nc2c(Br)cc(Br)cc2c(=O)s1)c1ccco1,3.61% (inactive)
15,COc1cc(O)c(C(CC(=O)N2CCN(c3ccccc3)CC2)c2ccc(N(C)C)cc2)c(OC)c1 (configuration not stated),0.72% (inactive)
16,CC1(C)CC(=O)C2=C(C1)c1c(ccc3ccccc13)NC2c1ccco1 (configuration not stated),0.07% (inactive)
17,CC(=O)N1CCN(C(=O)COc2ccc(Br)cc2)CC1,1.6% (inactive)
18,O=c1[nH]c(CN2CCN(c3ccc([N+](=O)[O-])cc3)CC2)nc2ccsc12,25.9% (active)
19,Cc1ccc(N(CC(=O)O)S(C)(=O)=O)cc1Cl,-5.06% (inactive)
20,COC(=O)c1ccc(-n2nnnc2SC)cc1,26.3% (active)
21,NS(=O)(=O)c1cccc(NC(=O)CCSc2ccc(Cl)cc2)c1,6.9% (inactive)
22,O=C(O)c1ccc(CNC(=O)c2ccccc2NC(=O)c2ccc([N+](=O)[O-])cc2)cc1,1.28% (inactive)
23,O=C(NNC(=O)c1ccccc1Cl)c1ccccc1Cl,-3.69% (inactive)
24,Cc1nc2ccccc2c2oc(C(=O)N3CCN(C(=O)c4ccco4)CC3)cc12,25.5% (active)
25,Cc1ccc(CN2CCN(C(=O)C3CCCO3)CC2)cc1 (configuration not stated),-1.62% (inactive)

row,Compound,inhibition
1,O=C1NC(c2ccccc2)=C(c2ccccc2)C1=O,18.7% (inactive)
2,CC1=C(C(=O)Nc2ccccn2)C(c2ccc(N(C)C)cc2)n2ncnc2N1 (configuration not stated),-4.41% (inactive)
3,C=C1CCN([C@@H](C)C(=O)NCc2ccc(OC)cc2)S(=O)(=O)c2ccccc21,6.29% (inactive)
4,COc1cc(/C=C/C(=O)O)ccc1OCc1cnc(Cl)s1,0.41% (inactive)
5,O=C(NNC(=O)C1CCN(S(=O)(=O)c2cccc(C(F)(F)F)c2)CC1)C1CC1,-0.46% (inactive)
6,CC1=NN(c2ccccc2)C(=O)C1C=Nc1ccc(N(C)C)cc1 (configuration not stated),12.8% (inactive)
7,COC(=O)c1c(C)oc(C)c1S(=O)(=O)N1CCCCC1,0.96% (inactive)
8,Cc1ccc(NC(=O)N2CCC(C(=O)NCc3ccccc3)CC2)cc1,26.3% (active)
9,CCSc1ncc(Cl)c(C(=O)Nc2ccccc2)n1,2.17% (inactive)
10,COc1ccc(C2CCCN2C(=S)Nc2ccccc2C)cc1OC (configuration not stated),-1.92% (inactive)
11,COc1ccc(CNC(=O)C2CCN(S(=O)(=O)c3cccc4cccnc34)CC2)cc1,11.4% (inactive)
12,Cc1cc(NC(=O)CSc2nc(C(C)C)nc3c2c(=O)n(C)c(=O)n3C)no1,5.47% (inactive)
13,COc1cc(C(=O)Nc2ccc([N+](=O)[O-])cn2)cc(OC)c1OC,13.8% (inactive)
14,Cc1cc(SCC(=O)N/N=C/c2ccc(O)cc2O)c(C)cc1Br,24% (active)
15,Cc1ccc(S(=O)(=O)c2c(C)nn(-c3ccccc3)c2OC(=O)c2ccco2)cc1,6.34% (inactive)
16,C=CCn1c(CCNC(=O)c2ccccc2F)nnc1SCC(=O)Nc1nc(C)cs1,-1.07% (inactive)
17,Cc1ccc(N2C(=O)c3ccccc3C2=O)cc1C,2.18% (inactive)
18,O=C(COC(=O)CCOc1ccccc1)NCc1ccco1,12.3% (inactive)
19,Cc1nn(CCS(=O)(=O)c2ccc(Cl)cc2)c(C)c1Br,0.55% (inactive)
20,CC(=O)NC(=S)Nc1ccc([N+](=O)[O-])cc1C,3.35% (inactive)
21,COc1cc(/C=C2\SC(N)=NC2=O)ccc1OCC(=O)Nc1ccc(C)cc1,10% (inactive)
22,CCOC(=O)CC1C(=O)NCCN1C(=O)c1cc2c(=O)n3cccc(C)c3nc2s1 (configuration not stated),11.1% (inactive)
